# Inconclusive results are not listed. Activity calls are given as the source filed them. The call rests on the fitted dose curve; in most records, active means well fitted activation curve with a large enough effect; inconclusive means small, poorly fitted or top-dose-only effect; inactive means flat fitted curve, though single readings scatter.
# Target: Luciferin 4-monooxygenase (Photinus pyralis) (UniProt P08659)
# Assay: FLuc inhibitory activity for the follow-up compounds in a cell-based translational read-through assay (72 hour incubation)
# Conditions: GripTite 293 FLucUGA read-through, luminescence; series mostly up to 38.3 µM; activation (luciferase signal increase): at the top concentration
# Description: NCGC Assay Overview: Firefly (Photinus pyralis) luciferase is one of the most commonly used transcriptional reporters. It is considered one of the more dynamically responsive reporters - that is, responsive to changes in reporter transcription - as it requires no post-translational modifications and is enzymatically active directly after protein synthesis (Wood, 1998). With no endogenous expression in mammalian cells and without the requirement of external excitation, it offers very little background signal, thus generally providing excellent signal to background for most assays. Previous profiling work to determine the prevalence of compounds that affect FLuc enzymatic activity (PubChem AID 411) identified that ~3% of the MLSMR library (then at ~72K) inhibited FLuc (Auld et al., 2008). […] Of the compounds identified in this profile that inhibited FLuc, 151 compounds were selected for further analysis, in an effort to better understand their mode of inhibiting FLuc. The assay described here was to determine the activity of the compounds in a cell-based firefly luciferase reporter gene assay originally designed to identify compounds that enchanced translational read-through of a FLuc cDNA that contained a premature stop codon (Auld et al., 2009; Auld et al., 2010). Compounds that enhance translational read-through or compounds that stabilize FLuc intracellularly are identified as active compounds in the assay.
# NCGC Assay Protocol Summary: Reagents: Transient transfection of FlucUGA construct: TransFast Transfection Reagent (Promega #E2431); FLucUGA construct (refer to Auld et al., 2009) #GripTite 293 MSR Cell Line (Invitrogen #R795-07) #Complete growth media: DMEM (Invitrogen #11965), 10% HIFBS, 0.1mM MEM NEAA, 5mL/L pen-strep (of 5000U/mL stock), 600ug/mL Geneticin #Assay media: DMEM without phenol red (Invitrogen #21063), 5% charcoal-stripped HIFBS (Hyclone #SH30071.03), 0.1mM MEM NEAA In-house detection reagent: 300mM Tris-HCl, 300mM Trizma base, 300mM MgCl, 1% Triton-X100, 5mM DTT, 500uM Coenzyme A trilithium salt (Sigma #C3019),450uM ATP (Sigma #A7699), 1mM D-luciferin sodium salt monohydrate (Biosynth #L8240) Control compounds used were two known firefly luciferase inhibitors (3-(5-(3-chlorophenyl)-1,2,4-oxadiazol-3-yl)benzoic acid and 5-(2-fluorophenyl)-3-phenyl-1,2,4-oxadiazole), and DMSO. Assay Summary: Transient transfection of FlucUGA construct: Day 1: GripTite cells were plated in T175 flasks at a density of 1.75 x 10^7 cells/T175 flask in complete growth media without Geneticin and allowed to grow ON in a 37 degrees Celsius incubator. Day 2: Cells in T175 flask were transfected - with 10ug of DNA and 30uL Transfast in 12mL complete growth media without serum and without Geneticin for 4 hours at 37 degrees Celsius. After incubation, cells were trypsinized, spun down, and resuspended to a concentration of 3.3 x 10^5 cells/mL in assay media. 6uL of cells in assay buffer were dispensed at 2000cells/well (3.3 x 10^5 cells/mL) into Greiner solid-white TC-treated 1536-well plates using a Multidrop Combi (Thermo Fisher Scientific). Plates were incubated for one hour at 37 degree Celsius, 95% humidity, 5% CO2. These assay plates were then treated with 23nL of compound or DMSO using a Kalypsys pin tool, which allows for delivery of a 12-point titration of each compound to the assay plate, with a final compound concentration ranging from approximately ~38uM to 0.2nM. Assay plates were then incubated for 72 hours. After incubation, plates were washed three times with DPBS (7uL/well). After the third wash, 6uL of DPBS was added to each well. 3uL of 3X luciferase detection reagent was then added to each well using a flying reagent dispenser (FRD). After a 15 minute incubation to allow for cell lysis, luciferase activity was measured using a ViewLux CCD imager (PerkinElmer), with an average exposure time of 2-12 seconds.
# Chain of Luciferin 4-monooxygenase (Photinus pyralis) (P08659 whole entry, looked up): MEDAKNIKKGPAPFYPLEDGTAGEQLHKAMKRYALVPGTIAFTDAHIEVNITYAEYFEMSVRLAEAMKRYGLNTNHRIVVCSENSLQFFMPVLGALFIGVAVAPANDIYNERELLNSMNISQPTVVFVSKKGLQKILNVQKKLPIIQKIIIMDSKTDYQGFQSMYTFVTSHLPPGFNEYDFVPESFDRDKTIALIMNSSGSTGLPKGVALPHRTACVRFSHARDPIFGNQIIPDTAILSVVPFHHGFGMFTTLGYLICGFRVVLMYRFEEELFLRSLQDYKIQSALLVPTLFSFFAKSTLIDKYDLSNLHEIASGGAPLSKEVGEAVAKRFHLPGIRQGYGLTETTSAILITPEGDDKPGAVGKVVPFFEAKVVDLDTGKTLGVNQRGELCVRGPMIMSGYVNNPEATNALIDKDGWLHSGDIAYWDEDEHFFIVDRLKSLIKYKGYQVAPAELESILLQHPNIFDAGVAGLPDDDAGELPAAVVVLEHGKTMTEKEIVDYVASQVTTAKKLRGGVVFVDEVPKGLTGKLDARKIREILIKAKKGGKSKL
SMILES,Potency,activation (luciferase signal increase)
Cc1ccc(C(=O)O/N=C(\N)c2ccccn2)cc1,2.25 µM (active),
CCOc1ccc2nc(NC(=O)c3ccccc3)sc2c1,1.79 µM (active),
COc1ccc2nc(NC(=O)c3cccc(S(=O)(=O)N4CCOCC4)c3)sc2c1,,4.08% (inactive)
c1ccc2sc(-c3ccc4c(c3)OCO4)nc2c1,1.79 µM (active),
O=C(O)c1cccc(NC(=O)c2ccc(S(=O)(=O)c3ccccc3)cc2)c1,,-1.83% (inactive)
Cc1ccc(S(=O)(=O)N2CCOCC2)cc1C(=O)Nc1ccccc1C(=O)O,,-2.13% (inactive)
COc1ccc(-c2nc3ccccc3s2)cc1O,14.2 µM (active),
O=C(O)c1ccc(NC(=O)c2cccc(NC(=O)c3cccs3)c2)cc1,,4.99% (inactive)
COc1ccc(C(=O)Nc2ccccc2-c2nc3ccccc3s2)c(OC)c1,,2% (inactive)
O=C(O)c1cccc(NC(=O)c2ccccc2NC(=O)c2ccco2)c1,,10.3% (inactive)
Cc1c(NC(=O)c2cccs2)cccc1-c1nc2ccccc2s1,,17.8% (inactive)
Nc1ccc(-c2nc3ccc(C(=O)O)cc3s2)cc1,0.159 µM (active),
COc1cc(C(=O)Nc2cc(C)c(O)c(-c3nc4ccccc4s3)c2)cc(OC)c1OC,,0.911% (inactive)
CC(=O)Nc1cccc(-c2nc3ccccc3s2)c1C,,6.4% (inactive)
O=C(O)c1ccccc1NC(=O)c1ccccc1Nc1ccccc1,,2.54% (inactive)
O=C(Cc1ccccc1)Nc1ccc(C(=O)Nc2ccccc2C(=O)O)cc1,,-3.79% (inactive)
O=C(Nc1ccccc1C(=O)O)c1cc(S(=O)(=O)Nc2ccccc2)ccc1Cl,,2.25% (inactive)
Cc1cccc(NS(=O)(=O)c2cccc(C(=O)Nc3cccc(C(=O)O)c3)c2)c1,,5.34% (inactive)
O=C(Nc1ccc(-c2nc3ccccc3s2)cc1)C1=COCCO1,0.318 µM (active),
Cc1c(NS(C)(=O)=O)cccc1-c1nc2ccccc2s1,,-0.265% (inactive)

SMILES,Potency,activation (luciferase signal increase)
CC(=O)Nc1cccc(C(=O)Nc2ccccc2C(=O)O)c1,,7.79% (inactive)
Cc1ccc2nc(-c3ccc(N)cc3)sc2c1,1.42 µM (active),
Cc1c(NC(=O)C(C)(C)C)cccc1-c1nc2ccccc2s1,,16% (inactive)
COc1ccc2nc(NC(=O)CCc3nc(-c4ccccc4F)no3)sc2c1,,13.1% (inactive)
COc1ccc2nc(NC(=O)c3ccc([N+](=O)[O-])o3)sc2c1,20 µM (active),
COc1c(C)cccc1C(=O)Nc1ccc(-c2nc3ccccc3s2)c(Cl)c1,,0.556% (inactive)
Cc1ccc(NS(=O)(=O)c2ccc(Cl)c(C(=O)Nc3cccc(C(=O)O)c3)c2)cc1,,5.38% (inactive)
Cc1ccc2sc(-c3ccc(NC(=O)c4cc(-n5cnnc5)ccc4Cl)cc3)nc2c1,14.2 µM (active),
CC(C)(C)NC(=O)c1ccccc1-c1nc2ccccc2s1,,1.37% (inactive)
COc1ccc(C(=O)Nc2ccccc2C(=O)N/N=C/c2ccc(O)c(OC)c2)cc1,,-2.18% (inactive)
COc1ccc2nc(NC(=O)CCc3ccc(OC)c(OC)c3)sc2c1,,-1.91% (inactive)
CC(C)CC(=O)Nc1cccc(C(=O)Nc2ccccc2C(=O)O)c1,,-2.22% (inactive)
Nc1ccc(-c2nc3ccc(N)cc3s2)cc1,4 µM (active),
Cc1ccc(C(=O)Nc2cccc(C(=O)O)c2)cc1S(=O)(=O)N1CCCCC1,3.18 µM (active),
Cc1cccc(C(=O)Nc2ccc(-c3nc4ccccc4s3)cc2Cl)c1,,5.41% (inactive)
O=C(O)c1cccc(NC(=O)c2cccc(S(=O)(=O)N3CCc4ccccc4C3)c2)c1,,11% (inactive)
CCCOc1cccc(C(=O)Nc2ccc(-c3nc4ccccc4s3)c(Cl)c2)c1,,10.8% (inactive)
Nc1ccc(-c2nc3cc(N)ccc3s2)cc1,22.5 µM (active),
CCn1c(C)nc2cc(-c3nc4n(n3)Cc3ccccc3-4)ccc21,0.0798 µM (active),
CC(C)C(=O)Nc1cccc(C(=O)Nc2ccccc2C(=O)O)c1,,6.56% (inactive)

# Reference: PubChem BioAssay AID602478 (National Center for Advancing Translational Sciences (NCATS), 2012)
